Our source for the Potency and outcome values is PubChem BioAssay (Tox21).

Test [1] is described as follows: qHTS assay to identify small molecule agonists of the peroxisome proliferator-activated receptor delta (PPARd) signaling pathway - cell viability counter screen (AID 743211). Note: nearly all actives have a fitted effect of over 55% in size. Put shortly:
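In the same wells used for beta-lactamase reporter measurement, cytotoxicity is scored by CellTiter-Glo. HEK293H PPARd-bla cells receive compound for 17 h at 37C following a 5 h settling period.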
For orientation: qHTS replaces the single test concentration by a dilution series.

The target in test [2] is Peroxisome proliferator-activated receptor delta (Homo sapiens) (UniProt Q03181). Briefly: qHTS assay to identify small molecule agonists of the peroxisome proliferator-activated receptor delta (PPARd) signaling pathway (AID 743212; calls by dose curve;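 note: HEK293H cells with PPARd UAS beta-lactamase reporter GeneBLAzer system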). The method, boiled down:
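Beta-lactamase reporter read by fluorescence (LiveBLAzer B/G FRET, 2 h, room temperature). Test agents, in DMSO, incubated at 37 C with PPARd-bla HEK293H cells.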

A short description of test [3]: qHTS assay to identify small molecule antagonists of the peroxisome proliferator-activated receptor delta (PPARd) signaling pathway - cell viability counter screen (AID 743213). Note: nearly all actives have a fitted effect of over 50% in size. Put shortly:
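Cytotoxicity counter screen: CellTiter-Glo luminescence read 30 min after addition, in the same wells as the reporter assay. There, PPARd UAS-bla HEK293H cells (3000/well) were treated 17 h at 37 C with compound and 300 nM L165041.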

Test [4] in a line: qHTS assay to identify small molecule agonists of the farnesoid-X-receptor (FXR) signaling pathway - cell viability counter screen (AID 743218). Note: nearly all actives have a fitted effect of over 45% in size. Put shortly:
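Viability counter screen in the same wells: CellTiter-Glo luminescence, 30 min room-temperature incubation, measured after the beta-lactamase read. Cells were GeneBLAzer FXR-UAS-bla HEK 293T, compound-treated 16 h at 37C.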

Test [5] is described as follows: qHTS assay to identify small molecule antagonists of the farnesoid-X-receptor (FXR) signaling pathway - cell viability counter screen (AID 743221; active = well fitted cell-killing curve with a large enough effect in the repeat runs, not every such curve was filed as active; note: nearly all actives have a fitted effect of over 50% in size). The method, boiled down: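 Here viability was scored by luminescence after CellTiter-Glo addition to wells already read for beta-lactamase. Prior treatment: compound plus CDCA (50 uM final), 16 h, 37 C, HEK 293T FXR-bla cells.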

Test [6] concerns the target Vitamin D3 receptor (Homo sapiens) (UniProt P11473). Briefly: qHTS assay to identify small molecule agonists of the vitamin D receptor (VDR) signaling pathway (AID 743222; calls by dose curve). The method, boiled down:
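Agonist mode, beta-lactamase reporter: fluorescence from LiveBLAzer B/G FRET substrate (2 h, room temperature) read after 16 h compound treatment at 37 C of VDR-bla cells, which were pre-incubated 4 h after seeding.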

Test [7] shares this target. Briefly: qHTS assay to identify small molecule antagonists of the vitamin D receptor (VDR) signaling pathway (AID 743223; active = well fitted inhibition curve with a large enough effect in the signal ratio in the repeat runs, not every such curve was filed as active; the % refers to the signal ratio). Put shortly:
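Inhibition of agonist-driven VDR signalling is scored in VDR-bla cells: 3 nM final 1alpha,25-dihydroxyvitamin D3 plus compound, 16 h at 37C, then beta-lactamase detection by FRET substrate fluorescence after 2 h.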

A short description of test [8]: qHTS assay to identify small molecule agonists of the vitamin D receptor (VDR) signaling pathway - cell viability counter screen (AID 743224). Note: series mostly up to about 63 µM; nearly all actives have a fitted effect of over 50% in size. Put shortly:
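Counter screen run in the same wells as the VDR-bla reporter assay: CellTiter-Glo luminescence, 30 min at room temperature, after 16 h compound treatment at 37C of cells pre-plated for 4 h.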

Test [9] is described as follows: qHTS assay to identify small molecule agonists of the NFkB signaling pathway - cell viability counter screen (AID 1159515; calls by dose curve; note: series mostly up to about 61 µM; nearly all actives have a fitted effect of over 55% in size). Put shortly:
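Read by CellTiter-Glo luminescence (30 min, room temperature) in the wells also used for the beta-lactamase FRET read. ME-180 NFkB-bla cells at 2,000 per well were plated overnight, then exposed to compound for 5 hr at 37 C.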

Test [10] is described as follows: qHTS assay to identify small molecule agonists of the endoplasmic reticulum stress response signaling pathway (AID 1159516; active = well fitted activation curve with a large enough effect in the signal ratio in the repeat runs, not every such curve was filed as active; the % refers to the signal ratio). Put shortly: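 Ratiometric FRET readout (405 nm excitation; 460 and 530 nm emission) of a beta-lactamase gene driven by the ER stress response element, after 2 hr substrate loading. HeLa ESRE-bla cells were seeded overnight and treated with compounds for only 5 hr at 37 C.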

The nature of test [11]: qHTS assay to identify small molecule antagonists of the retinoid-related orphan receptor gamma (ROR-gamma) signaling pathway - cell viability counter screen (AID 1159520). Note: nearly all actives have a fitted effect of over 50% in size. Put shortly: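 Tet-on ROR gamma CHO cells (1,000/well) were plated 4 hr, given compounds in DMSO for 2 hr at 37 C, then induced with 1 uM final doxycycline for 16 hr. Viability was read as ATP by CellTiter-Glo luminescence after 30 min.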

Test [12] addresses Nuclear receptor ROR-gamma (Homo sapiens) (UniProt P51449). Description: qHTS assay to identify small molecule antagonists of the retinoid-related orphan receptor gamma (ROR-gamma) signaling pathway (AID 1159521; note: nearly all actives have a fitted effect of over 50% in size; note: potency is the fitted concentration of half-maximal effect). The method, boiled down: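 Test compounds were applied to Tet-on RORγ CHO cells 2 h ahead of doxycycline hyclate (1 uM final). Luciferase reporter activity was quantified by luminescence after 16 h at 37 C and 5% CO2.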

Test [13] in a line: qHTS assay to identify small molecule agonists of the AP-1 signaling pathway (AID 1159526; calls by dose curve).
Test [14] concerns the target Retinoic acid receptor RXR-alpha (Homo sapiens) (UniProt P19793). Description: qHTS assay to identify small molecule agonists of the RXR signaling pathway (AID 1159527; calls by dose curve; note: nearly all actives have a fitted effect of over 35% in size; note: potency is the fitted concentration of half-maximal effect). Put shortly:
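Using 9-cis retinoic acid as the reference agonist, chemicals were tested in HEK 293T cells […] for 16 hr; substrate loading lasted 2 hr at room temperature.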

Test [15] is described as follows: qHTS assay to identify small molecule agonists of the AP-1 signaling pathway - cell viability counter screen (AID 1159525; calls by dose curve; note: nearly all actives have a fitted effect of over 55% in size). Put shortly: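 Each titration point was normalised to DMSO and tetra n-octyl ammonium bromide controls. The read was Cell Titer Glo luminescence after 30 min at RT, following 5 h compound exposure of ME-180 AP-1-bla cells at 37 °C.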
Test [16] concerns the target Peroxisome proliferator-activated receptor delta (Homo sapiens) (UniProt Q03181). Description: qHTS assay to identify small molecule antagonists of the peroxisome proliferator-activated receptor delta (PPARd) signaling pathway (AID 743215; active = well fitted inhibition curve with a large enough effect in the signal ratio in the repeat runs, not every such curve was filed as active; the % refers to the signal ratio;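 note: cells stimulated with agonist L165041 at 300 nM final during compound exposure; series mostly up to about 62 µM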). The method, boiled down: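 Agonist L165041 (300 nM final) added with compound to PPARd-bla HEK293H UAS-bla reporter cells; 17 h incubation at 37 C. Read-out: LiveBLAzer FRET substrate, 2 h at room temperature, fluorescence intensity.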

The nature of test [17]: qHTS assay to identify small molecule antagonists of the vitamin D receptor (VDR) signaling pathway - cell viability counter screen (AID 743225). Note: nearly all actives have a fitted effect of over 50% in size. The method, boiled down: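 Compounds were pinned onto VDR-bla HEK 293T cells together with 1-alpha,25-dihydroxyvitamin D3 at 3 nM final. After 16 h at 37C and 5% CO2 plus the reporter readout, cell viability was measured by CellTiter-Glo luminescence (30 min, room temperature).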

A short description of test [18]: qHTS assay to identify small molecule agonists of the endoplasmic reticulum stress response signaling pathway - cell viability counter screen (AID 1159517; calls by dose curve). The method, boiled down: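 Cytotoxicity of test compounds toward ESRE-bla HeLa cells was assessed after 5 hr exposure. The luminescent CellTiter-Glo signal was measured 30 min after reagent addition.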
Test [19] has as its target Bile acid receptor (Homo sapiens) (UniProt Q96RI1). Briefly: qHTS assay to identify small molecule antagonists of the farnesoid-X-receptor (FXR) signaling pathway (AID 743217; active = well fitted inhibition curve with a large enough effect in the signal ratio in the repeat runs, not every such curve was filed as active; the % refers to the signal ratio). Put shortly:
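Antagonist mode: chenodeoxycholic acid at 50 uM final stimulates a UAS-driven beta-lactamase reporter in HEK 293T FXR-bla cells during 16 h, 37C compound exposure. Read-out is FRET substrate fluorescence after 2 h at room temperature.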

For test [20] the target is unchanged. Briefly: qHTS assay to identify small molecule agonists of the farnesoid-X-receptor (FXR) signaling pathway (AID 743220; active = well fitted activation curve with a large enough effect in the signal ratio in the repeat runs, not every such curve was filed as active; the % refers to the signal ratio). Put shortly: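 FXR-UAS-bla HEK 293T cells carrying a UAS-driven beta-lactamase reporter were plated for 5 h at 37C/5% CO2, then exposed to DMSO-dissolved Tox21 10K compounds for 16 h at 37C. A LiveBLAzer B/G FRET substrate was loaded for 2 h at room temperature before fluorescence reading.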

Results filed as inconclusive are left out. The source holds several records for some structures; these can differ, active in one and inactive in another. The source made the active and inactive calls. Unless noted, calls come from the whole dose curve; as a rule, active = well fitted curve in the direction sought with a large enough effect in the repeat runs; inconclusive = weak or mixed curves; inactive = no such curve, though single readings can be large; an effect the other way counts as inactive or inconclusive.

Chain of Peroxisome proliferator-activated receptor delta (Homo sapiens) (Q03181 whole entry, looked up): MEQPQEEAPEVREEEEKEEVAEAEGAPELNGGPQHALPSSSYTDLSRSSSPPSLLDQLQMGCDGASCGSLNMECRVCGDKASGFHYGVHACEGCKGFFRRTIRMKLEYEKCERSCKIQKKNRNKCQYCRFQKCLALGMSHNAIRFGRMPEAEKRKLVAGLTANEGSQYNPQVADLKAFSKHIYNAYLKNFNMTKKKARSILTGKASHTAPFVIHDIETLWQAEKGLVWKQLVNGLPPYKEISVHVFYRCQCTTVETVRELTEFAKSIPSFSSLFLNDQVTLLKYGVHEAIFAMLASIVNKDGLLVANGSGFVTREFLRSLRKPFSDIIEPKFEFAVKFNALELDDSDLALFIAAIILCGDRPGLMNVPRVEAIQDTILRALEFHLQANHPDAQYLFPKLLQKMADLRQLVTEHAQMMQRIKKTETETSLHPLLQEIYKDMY
Chain of Bile acid receptor (Homo sapiens) (Q96RI1 whole entry, looked up): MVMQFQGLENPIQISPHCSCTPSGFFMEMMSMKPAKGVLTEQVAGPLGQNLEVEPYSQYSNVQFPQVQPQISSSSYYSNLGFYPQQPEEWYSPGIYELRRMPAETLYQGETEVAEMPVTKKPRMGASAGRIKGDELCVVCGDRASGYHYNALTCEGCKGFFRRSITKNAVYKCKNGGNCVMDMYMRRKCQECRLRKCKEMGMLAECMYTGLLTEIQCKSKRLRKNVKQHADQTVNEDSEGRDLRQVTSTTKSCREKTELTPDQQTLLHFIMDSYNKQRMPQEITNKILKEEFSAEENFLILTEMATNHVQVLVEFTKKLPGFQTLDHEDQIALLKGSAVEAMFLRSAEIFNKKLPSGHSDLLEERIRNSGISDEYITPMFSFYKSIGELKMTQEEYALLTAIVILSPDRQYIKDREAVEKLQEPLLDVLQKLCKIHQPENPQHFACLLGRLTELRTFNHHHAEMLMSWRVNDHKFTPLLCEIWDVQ
Chain of Retinoic acid receptor RXR-alpha (Homo sapiens) (P19793 whole entry, looked up): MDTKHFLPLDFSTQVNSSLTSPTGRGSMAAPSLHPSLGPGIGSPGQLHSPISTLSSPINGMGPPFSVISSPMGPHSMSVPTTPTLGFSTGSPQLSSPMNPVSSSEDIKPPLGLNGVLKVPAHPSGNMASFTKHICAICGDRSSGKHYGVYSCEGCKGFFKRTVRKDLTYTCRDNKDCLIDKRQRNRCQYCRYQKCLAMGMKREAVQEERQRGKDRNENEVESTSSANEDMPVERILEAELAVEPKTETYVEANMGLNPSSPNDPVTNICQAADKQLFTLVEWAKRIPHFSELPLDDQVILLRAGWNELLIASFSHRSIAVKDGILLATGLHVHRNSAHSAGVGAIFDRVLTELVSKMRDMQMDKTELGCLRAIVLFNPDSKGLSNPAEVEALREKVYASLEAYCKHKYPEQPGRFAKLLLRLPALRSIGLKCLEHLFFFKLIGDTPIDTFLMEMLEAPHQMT
Chain of Vitamin D3 receptor (Homo sapiens) (P11473 whole entry, looked up): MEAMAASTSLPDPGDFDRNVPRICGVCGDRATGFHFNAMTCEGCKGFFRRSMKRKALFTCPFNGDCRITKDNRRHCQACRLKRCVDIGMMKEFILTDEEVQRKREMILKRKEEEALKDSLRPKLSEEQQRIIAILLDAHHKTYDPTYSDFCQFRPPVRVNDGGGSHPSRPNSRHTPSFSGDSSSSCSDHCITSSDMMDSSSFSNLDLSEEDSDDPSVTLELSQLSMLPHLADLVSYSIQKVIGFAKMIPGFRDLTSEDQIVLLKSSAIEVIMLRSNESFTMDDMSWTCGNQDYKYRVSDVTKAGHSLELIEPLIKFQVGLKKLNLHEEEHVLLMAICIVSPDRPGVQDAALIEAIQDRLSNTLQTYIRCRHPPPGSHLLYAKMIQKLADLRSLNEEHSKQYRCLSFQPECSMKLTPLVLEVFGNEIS

For `CCOP(=O)(SC(C)CC)N1CCSC1=O` (stereo unspecified), the Potency result in test [1], in test [3], in test [4], in test [5], in test [7] and in test [8] was “inactive” in each case. The Potency result in [9], in [10], in [11], in [12] and in test [13] was “inactive” throughout. Further, the outcome in [2] and in test [6] was inactive. Moreover, the Potency in test [14] was 11 µM (active).
As for `NC(=S)c1c(Cl)cccc1Cl`, the molecule was classed as inactive in [2]. For the same molecule, the Potency result in test [3], in test [4], in [5], in test [8], in [9] and in test [10] was “inactive” in each case. Besides, the Potency result in test [11], in test [12], in [15], in test [13] and in test [14] was “inactive” each time.
Turning to `Nc1cccc2ccccc12`, the Potency result in test [1], in [3], in [16], in test [4], in test [5] and in test [8] was “inactive” in each case. In addition, the Potency result in test [17], in test [9], in test [18], in test [11], in test [12] and in test [15] was “inactive” in each case. In addition, the Potency result in test [14] is “inactive”. Besides, in [2], the call was inactive.
Take `CC[N+]1(C)CCCC(OC(=O)C(O)(c2ccccc2)c2ccccc2)C1` (stereo unspecified): the call in test [2] was inactive. The Potency result in test [3], in test [4], in test [7], in test [8], in test [17] and in test [9] was “inactive” each time. The Potency entry in [10], in test [11], in [12], in test [15], in test [13] and in [14] was “inactive” each time.
Regarding `CC(Oc1cc(Cl)c(Cl)cc1Cl)C(=O)O` (stereo unspecified), the Potency entry in [1], in test [16], in test [19], in test [4], in test [5] and in [8] was “inactive” in each case. The Potency entry in test [17], in test [9], in test [10], in test [11], in test [12] and in [15] was “inactive” throughout. In addition, the Potency entry in test [13] and in [14] was “inactive” in each case. Besides, the molecule was classed as inactive in test [20].
Consider `CC(Oc1cccc(Cl)c1)C(=O)O` (stereo unspecified), for which the Potency entry in test [1], in [3], in [16], in test [19], in [7] and in [8] was “inactive” in each case. The Potency entry in test [17], in [9], in test [10], in test [11], in test [12] and in test [15] was “inactive” throughout. In [13], the Potency result is “inactive”. The molecule was called inactive in test [2], in test [20] and in [6].
Turning to `CN1C[C@H](C(=O)N[C@]2(C)O[C@@]3(O)[C@@H]4CCCN4C(=O)[C@H](Cc4ccccc4)N3C2=O)C=C2c3cccc4[nH]cc(c34)C[C@H]21`, the Potency entry in test [3], in test [4], in test [5], in test [8], in [9] and in test [18] was “inactive” in each case. Moreover, the Potency result in test [11], in [15], in test [13] and in test [14] was “inactive” each time. Further, the outcome in [20] was inactive. In test [12], the Potency is 54.7 µM (active) and inactive.
With `C#C[C@]1(O)CC[C@H]2[C@@H]3CCC4=CC(=O)CCC4=C3C=C[C@@]21CC`, the Potency entry in [1], in test [3], in [8], in [17], in test [9] and in [10] was “inactive” in each case. Also, the Potency result in test [11], in test [15], in [13] and in test [14] was “inactive” in each case.
